# Records with an inconclusive call do not appear. A number with no mark means an inactive call. Activity calls are given as the source filed them. The call rests on the fitted dose curve; in most records, active means well fitted curve in the direction sought with a large enough effect; inconclusive means small, poorly fitted or top-dose-only effect, or another doubt; inactive means no such curve, though single readings can be large; an effect the other way counts as inactive or inconclusive. Non-standard residues stand in square brackets, D forms with d. Residues, ends and D or L forms follow the SMILES beside them. *: point of attachment. Benzoyl(4-tBu) = CC(C)(C)c1ccc(C(=O)*)cc1; Lys(Et2) = CCN(CC)CCCC[C@H](N)C(=O)O
# Key:
# [1] = BET inhibitor-based combinations targeting novel dependencies in MECOM-rearranged (r) AML: SET-2 cell line (AID 2202231); settings: SET-2 AML cells viability, CellTiter-Glo luminescence, 48 h; viability: active compounds read low, concentration not given here; further: nearly all actives have a fitted effect of over 35% in size;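 on viability: plate controls were DMSO treated cells for no effect and wells without cells for full effect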
# Outline: (§1)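 Each compound was tested at eleven concentrations on cells seeded at 500/well. After two days' incubation, ATP-based luminescence reported viability; responses relative to DMSO and blank wells yielded AUC and cell-line-centred Z-AUC.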
# [2] = BET inhibitor-based combinations targeting novel dependencies in MECOM-rearranged (r) AML: OCI-AML3 cell line (AID 2202232); settings: Potency: OCI-AML3 viability; further: nearly all actives have a fitted effect of over 35% in size
# Outline: as §1
# [3] = BET inhibitor-based combinations targeting novel dependencies in MECOM-rearranged (r) AML: MV-4-11 cell line (AID 2202233); further: nearly all actives have a fitted effect of over 45% in size
# Outline: (§2)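 First, 500 cells per well were seeded; next, drugs were pinned as 11-point doses; then plates sat 48 hr in the incubator; finally CellTiter-Glo was added and luminescence read, with AUC and Z-AUC computed.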
# [4] = BET inhibitor-based combinations targeting novel dependencies in MECOM-rearranged (r) AML: HNT-34 cell line (AID 2202234); further: nearly all actives have a fitted effect of over 35% in size
# Outline: as §2
# [5] = molecular target: Retinaldehyde dehydrogenase 3 (Homo sapiens) (UniProt P47895); assay: qHTS for Inhibitors of the Aldehyde Dehydrogenase Family (ALDH1A3) Primary screen (AID 2061315)
# [6] = BET inhibitor-based combinations targeting novel dependencies in MECOM-rearranged (r) AML: UCSD-AML1 cell line (AID 2202235); further: nearly all actives have a fitted effect of over 40% in size
# Outline: as §2
# [7] = BET inhibitor-based combinations targeting novel dependencies in MECOM-rearranged (r) AML: AML-191 cell line (AID 2202236; further: nearly all actives have a fitted effect of over 35% in size)
# Outline: as §1
# [8] = BET inhibitor-based combinations targeting novel dependencies in MECOM-rearranged (r) AML: AML-194 cell line (AID 2202237; further: nearly all actives have a fitted effect of over 40% in size)
# Outline: as §1
# Potency means the concentration at half of the fitted maximal effect.
Compound,Potency [1],Potency [2],Potency [3],Potency [4],viability [1],Potency [5],Potency [6],Potency [7],Potency [8]
O=c1[nH]c(=O)n([C@H]2C[C@H](O)[C@@H](CO)O2)cc1F,0.296 µM (active),0.417 µM (active),74.2 nM (active),5.9 µM (active),,,,,
CC1(C)C(N(O)C(=O)Nc2ccc(Cl)cc2)N(c2ccc(Cl)cc2)C(=O)N1CC(=O)N/N=C/C=C/c1ccc([N+](=O)[O-])o1 (configuration not stated),20.9 µM (active),3.32 µM (active),4680 nM (active),,,,,,
C[C@H]1CC2[C@@H]3CCC4=CC(=O)C=C[C@]4(C)[C@@]3(F)[C@@H](O)C[C@]2(C)[C@@]1(O)C(=O)CO (some centres not stated),,inactive,inactive,inactive,115%,,,,
C[C@H](O)[C@@H]1C(=O)N2C(C(=O)O)=C(S[C@@H]3CN[C@H](CNS(N)(=O)=O)C3)[C@@H](C)[C@@H]12,,inactive,,inactive,118%,inactive,inactive,inactive,
COc1nc(N)nc2c1ncn2C1OC(CO)C(O)C1O (configuration not stated),,inactive,inactive,,114%,,,,
CN(CCO)C1CCN(c2ccc(Nc3ncc4c5ccnc(F)c5n(C5CCCC5)c4n3)nc2)CC1,2.04 µM (active),0.182 µM (active),129 nM (active),1.82 µM (active),,,,,
CC(C)Oc1ccc(-c2nc(-c3cccc4c3CC[C@@H]4NCCO)no2)cc1C#N,,,,,97.4%,,,,
Cc1ccc(NC(=O)Nc2nnc(Sc3ncnc4cc(OCCCN5CCOCC5)ccc34)s2)cc1,,14.8 µM (active),16.6 nM (active),14.8 µM (active),111%,,,,
CN(C)c1ccc(Nc2nc(N)n(C(=O)c3c(F)cccc3F)n2)cc1,18.6 µM (active),23.5 µM (active),4170 nM (active),14.8 µM (active),,14.1 µM (active),2.63 µM (active),,
C=CC(=O)N1C[C@H](Nc2ncnc3[nH]ccc23)CC[C@@H]1C,,,,,94.9%,,,,
CC1=C2[N-][C@H]([C@H](CC(N)=O)[C@@]2(C)CCC(=O)NC[C@@H](C)OP(=O)([O-])O[C@H]2[C@@H](O)[C@@H](n3cnc4cc(C)c(C)cc43)O[C@@H]2CO)[C@]2(C)N=C(C(C)=C3N=C(C=C4N=C1[C@@H](CCC(N)=O)C4(C)C)[C@@H](CCC(N)=O)[C@]3(C)CC(N)=O)[C@@H](CCC(N)=O)[C@]2(C)CC(N)=O.O.[Co+2],,,,,95.1%,,,,
CN(Cc1ccccc1)C(=O)c1ccc(S(=O)(=O)Nc2ccccc2)cc1,,inactive,,,103%,inactive,inactive,inactive,inactive
CCCCCCCCCCCC1=C(O)C(=O)C=C(O)C1=O,,,,,115%,,,,
COc1ccc(-c2cc(C(O)C3CCCCN3)c3ccccc3n2)cc1 (configuration not stated),14.8 µM (active),20.9 µM (active),2950 nM (active),13.2 µM (active),,inactive,9.34 µM (active),14.8 µM (active),11.8 µM (active)
NS(=O)(=O)c1ccc(S(=O)(=O)Nc2cccc3c(Cl)c[nH]c23)cc1,14.8 µM (active),2.95 µM (active),590 nM (active),1.32 µM (active),,,2.35 µM (active),,
CC(=O)N1c2ccc(-c3ccc(C(=O)O)cc3)cc2[C@H](Nc2ccc(Cl)cc2)C[C@@H]1C,0.372 µM (active),0.0661 µM (active),93.4 nM (active),0.468 µM (active),,,1.32 µM (active),,
CN(Cc1ccc(/C=C/C(=O)NO)cc1)CC12CC3CC(CC(C3)C1)C2,0.105 µM (active),0.148 µM (active),93.4 nM (active),0.148 µM (active),,,0.132 µM (active),0.148 µM (active),
COc1ccc(-c2oc3c(CC=C(C)C)c(OC4O[C@H](CO)[C@@H](O)[C@H](O)[C@H]4O)cc(O)c3c(=O)c2OC2O[C@@H](C)[C@H](O)[C@@H](O)[C@H]2O)cc1 (some centres not stated),,inactive,inactive,inactive,116%,,inactive,inactive,
COc1cc([C@@H]2c3cc4c(cc3[C@@H](O[C@@H]3O[C@@H]5CO[C@@H](C)O[C@@H]5[C@H](O)[C@@H]3O)[C@H]3COC(=O)[C@H]23)OCO4)cc(OC)c1O,5.25 µM (active),0.934 µM (active),166 nM (active),1.48 µM (active),,,0.833 µM (active),1.32 µM (active),2.09 µM (active)
CC(/C=C1\SC(=S)N(CC(=O)O)C1=O)=C\c1ccccc1,,inactive,inactive,inactive,113%,,inactive,inactive,inactive

Compound,Potency [1],Potency [2],Potency [3],Potency [4],viability [1],Potency [5],Potency [6],Potency [7],Potency [8]
CN1C(N)=N[C@](C)(c2cc(NC(=O)c3ccc(F)cn3)ccc2F)CS1(=O)=O,,inactive,inactive,inactive,121%,,inactive,inactive,
C=C1C(=O)O[C@@H]2[C@H]3C(C)=CC[C@@]34O[C@@]4(C)CC[C@@H]12,9.34 µM (active),8.33 µM (active),7420 nM (active),10.5 µM (active),,,13.2 µM (active),13.2 µM (active),
C=C1C(=O)O[C@H]2C[C@H](C)C(/C=C/C(C)=O)=CC[C@H]12,4.68 µM (active),1.18 µM (active),1860 nM (active),3.32 µM (active),,,2.09 µM (active),2.35 µM (active),
COc1cc2c3c(n(CCCNCCO)c(=O)c2cc1OC)-c1cc2c(cc1C3=O)OCO2,0.148 µM (active),0.0934 µM (active),59 nM (active),0.059 µM (active),,,0.0742 µM (active),0.166 µM (active),
CCN(CC)CCCC[C@H](NC(=O)[C@H](CC(C)C)NC(=O)[C@H](C)NC(=O)[C@H](Cc1ccccc1)NC(=O)c1ccc(C(C)(C)C)cc1)C(=O)N[C@@H](CO)C(=O)OC ({Benzoyl(4-tBu)}-FAL[Lys(Et2)]S-OMe),,inactive,inactive,inactive,71.5%,,inactive,inactive,
CN(C)CCCN=c1c2ccccc2n(C)c2[nH]c(=O)n(C)c(=O)c12,23.5 µM (active),18.6 µM (active),9340 nM (active),23.5 µM (active),,,26.3 µM (active),18.6 µM (active),
CCOc1ccc(-n2c([C@@H](C)N(Cc3cccnc3)C(=O)Cc3ccc(F)c(C(F)(F)F)c3)nc3ncccc3c2=O)cc1,,inactive,18600 nM (active),inactive,112%,,inactive,inactive,
CN1C(=O)N[C@H](Cc2c[nH]c3c(Cl)cccc23)C1=O,,inactive,37200 nM (active),inactive,113%,,inactive,inactive,
CC(C)[C@H]1C(=O)N[C@@H](CCCN=C(N)N)C(=O)NCC(=O)N[C@@H](CC(=O)O)C(=O)N[C@H](Cc2ccccc2)C(=O)N1C,,inactive,inactive,inactive,124%,,inactive,inactive,
CO[C@H]1/C=C/O[C@@]2(C)Oc3c(C)c(O)c4c(O)c(c5c(nc6cc(C)ccn65)c4c3C2=O)NC(=O)/C(C)=C\C=C\[C@H](C)[C@H](O)[C@@H](C)[C@@H](O)[C@@H](C)[C@H](OC(C)=O)[C@@H]1C,,inactive,inactive,inactive,111%,,inactive,inactive,inactive
Cc1[nH]cnc1CN1CCN(C(=O)N[C@@H](CC(C)C)C(=O)O)[C@@H](Cc2ccccc2)C1=O,,6.61 µM (active),inactive,inactive,123%,,inactive,inactive,inactive
CC[C@@]1(O)C(=O)OCc2c1cc1n(c2=O)Cc2c-1nc1ccccc1c2CCNC(C)C,0.0166 µM (active),0.0047 µM (active),4.2 nM (active),0.0037 µM (active),,,0.0074 µM (active),0.0118 µM (active),
CC[C@@]1(O)C(=O)OCc2c1cc1n(c2=O)Cc2c-1nc1cc(F)c(C)c3c1c2[C@@H](N)CC3,0.0037 µM (active),0.0053 µM (active),4.2 nM (active),0.003 µM (active),,,0.0042 µM (active),0.0083 µM (active),0.0037 µM (active)
CC(=O)OCC(=O)[C@@]12OC(C)(C)O[C@@H]1C[C@H]1[C@@H]3C[C@H](F)C4=CC(=O)C=C[C@]4(C)[C@@]3(F)[C@@H](O)C[C@@]12C,,inactive,inactive,inactive,105%,,inactive,inactive,
Ac-PHSCN-NH2,,inactive,inactive,inactive,109%,,inactive,inactive,inactive
CC(C)(NS(=O)(=O)c1ccc2c(Cl)cnc(N=C(N)N)c2c1)C(=O)O,,inactive,inactive,inactive,117%,,inactive,inactive,
COc1ccc([C@@H](O)[C@@H](C)Oc2ccc([C@H]3O[C@H](c4ccc(O[C@H](C)[C@H](O)c5ccc(OC)c(OC)c5)c(OC)c4)[C@H](C)[C@H]3C)cc2OC)cc1OC,13.2 µM (active),1.05 µM (active),4170 nM (active),23.5 µM (active),,,18.6 µM (active),18.6 µM (active),
O=C(CCCCCCC(=O)N/N=C/c1ccc(N(c2ccccc2)c2ccccc2)cc1)NO,7.42 µM (active),13.2 µM (active),4680 nM (active),4.68 µM (active),,,7.42 µM (active),6.61 µM (active),
COc1cc2c(Oc3ccc4[nH]c(C)cc4c3F)ccnc2cc1OCC1(N)CC1,16.6 µM (active),7.42 µM (active),8330 nM (active),10.5 µM (active),,,9.34 µM (active),7.42 µM (active),
CC(=O)c1ccc2c(c1)c1cc(C(C)=O)ccc1n2CCNC(C)C,1.18 µM (active),1.05 µM (active),525 nM (active),1.32 µM (active),,,0.833 µM (active),0.833 µM (active),
